We go through 34 molecules from PubChem BioAssay AID652231 (Johns Hopkins Ion Channel Center, 2013).

About 55 (2%) of roughly 2,300 compounds were called active.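 How the source made its calls: active means duplicate-averaged calcium signal over 20% of the ionomycin maximum, relative to buffer baseline; inactive means the rest.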 The list comes from a sample in which actives are over-represented; it also holds similar structures and randomly drawn compounds.

This test can be described thus: compound-evoked intracellular calcium rise – cell-based, counter-screen for TMEM16A inhibitor project, confirmation (AID 652231).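 On calcium response (% of ionomycin): each well's signal is peak minus trough fluorescence divided by its pre-addition baseline; 0% = buffer wells and 100% = ionomycin wells.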 The conditions noted are these: TMEM16A/YFP HEK293, Fluo4 calcium mobilization, at 10 µM; active compounds read high.
As to `CSc1nnc2c(n1)OC(c1ccsc1)N(C(C)=O)c1ccccc1-2` (centres undefined), the calcium response (% of ionomycin) entry was “inactive”. For `O=C(Nc1cccc(S(=O)(=O)Nc2ccc(Cl)cc2)c1)c1ccc2c(c1)OCCO2` the value was “inactive”; for `COc1ccc(Cl)cc1NC(=O)CCS(=O)(=O)c1cc2c(cc1C)NC(=O)CO2`, “inactive”. The same measure for `O=C(CSCc1ccc(Cl)cc1)N1CCN(Cc2ccc3c(c2)OCO3)CC1`: “inactive”; for `Cc1[nH]n(-c2cccc(Cl)c2)c(=O)c1-c1ccc(Cl)cc1`: “inactive”. The same measure for `O=S1(=O)CCN(Cc2ccccc2Cl)CC1`: “inactive”.

For the molecule `Cn1c(CN2CCOCC2)nc2cc(NC(=O)c3ccc(Cl)cc3)ccc21`, the calcium response (% of ionomycin) entry is “inactive”. The same measure for `COc1ccc(CCC(=O)c2ccc(OC)cc2)cc1`: “inactive”.

With `CSc1cccc(NC(=S)N(C(C)C)C(C)c2ccccn2)c1` (centres undefined), the calcium response (% of ionomycin) entry was “inactive”. Consider `Cc1ccc(C)c(N2CCN(S(=O)(=O)c3ccc4c(c3)oc(=O)n4C)CC2)c1`, for which the calcium response (% of ionomycin) entry was “inactive”. As for `CC(C)CNC(=S)NNC(=O)c1nn(C)cc1Cl`, the calcium response (% of ionomycin) entry is “inactive”. For `Cc1nc(C)c(-c2csc(NCCc3ccccc3)n2)s1` the value was “inactive”; for `Cc1ccc(NC(=O)C(C)c2cccc(C(=O)c3ccccc3)c2)cc1` (centres undefined), 20.5% (active). As for `CC1CCN(C(=O)c2ccc(CSc3ccc(Cl)cc3)cc2)CC1`, the calcium response (% of ionomycin) entry is “inactive”. For `Fc1ccc(CSc2nnc(-c3cc4c(s3)-c3ccccc3CC4)o2)cc1` the value was “inactive”.

`CCCCn1ccnc1C(=O)c1cccc(S(=O)(=O)N2c3ccccc3CC2C)c1` (centres undefined): the calcium response (% of ionomycin) entry is “inactive”. For the molecule `Cc1ccccc1-n1nnnc1SCCCC(=O)c1ccc(F)cc1`, the calcium response (% of ionomycin) result was “inactive”. The same measure for `Cc1ccc2c(c1)N(S(=O)(=O)c1cc(-c3cc(C)no3)ccc1C)CCO2`: “inactive”; for `O=C(Nc1nc(-c2ccc3c(c2)OCO3)cs1)c1ccncc1`: “inactive”; for `CCn1nccc1C(=O)Nc1ccc(S(=O)(=O)NC23CC4CC(CC(C4)C2)C3)cc1`: “inactive”. For `CN(Cc1cccnc1)C(=O)c1cc(COc2ccc3ncccc3c2)on1` the value was “inactive”.

As to `CN(C)c1cc[n+](Cc2ccccc2)cc1`, the calcium response (% of ionomycin) result was “inactive”. `C=CCn1c(SCC(=O)Nc2nc3ccccc3s2)nnc1-c1ccccc1O`: the calcium response (% of ionomycin) result was “inactive”. The same measure for `CCOC(=O)C1=C(CN2CCc3ccccc32)NC(=O)NC1c1cccc([N+](=O)[O-])c1` (centres undefined): “inactive”; for `Cn1c(=O)n(C)c2cc(S(=O)(=O)N3CCCc4ccccc43)ccc21`: “inactive”. The same measure for `CC1=NN(c2cccc(Cl)c2)C(=O)C12CC(C)=C(C)CS2` (centres undefined): “inactive”. The same measure for `Cc1ccc(N2C(=O)S/C(=C/c3cn(C)c4ccccc34)C2=O)cc1`: “inactive”; for `CN1c2ccc(C=O)c3c(C=O)ccc(c23)N(C)C1(C)C`: 64.5% (active); for `O=C1NC(=O)C2C1C(c1ccc([N+](=O)[O-])cc1)=NN2Cc1ccccc1` (centres undefined): “inactive”. Regarding `Cc1noc(C)c1COC(=O)c1cc2ccccc2cc1O`, the calcium response (% of ionomycin) entry was “inactive”.

Consider `CCC(=O)Nc1ccc2nc(C)n(Cc3ccccc3Cl)c(=O)c2c1`, for which the calcium response (% of ionomycin) result is “inactive”. For `CCOC(=O)c1cccc(NC(=O)CCn2nnc3ccccc32)c1` the value was “inactive”; for `N#Cc1nc(COc2ccc(-c3ccccc3)cc2)oc1NCc1cccnc1`, “inactive”. Take `COC(=O)c1ccc(NC(=O)c2ccccc2NS(=O)(=O)c2ccccc2)cc1`: the calcium response (% of ionomycin) result was “inactive”.
